# This is a sample that favours compounds with a hit; in the whole collection about 3.2% have one here.
# Tau fibril FP – qHTS for Inhibitors of Tau Fibril Formation, Fluorescence Polarization | Microtubule-associated protein tau (Homo sapiens), P10636 | Potency, µM (series often up to 57.7 µM), without a hit: at the top dose activity, negative = inhibition, usual class: inhibitors | 280,000 compounds, 0.39% hits | K18 P301L tau heparin fibrillization, Alexa594 FP, 6 h; further: nearly all actives have a fitted effect of over 55% in size
#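 Recombinant K18 P301L […], labeled with Alexa 594 at 0.24 uM over 15 uM unlabeled; heparin inducer 20 uM final; 37 C, 6 hr; FP endpoint.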
# Tau ThT inhib – qHTS for Inhibitors of Tau Fibril Formation, Thioflavin T Binding; Microtubule-associated protein tau (Homo sapiens), P10636; AID 1460, 2008; 270,000 compounds, 2.1% hits; recombinant tau K18 P301L, heparin-induced fibrillization, ThT fluorescence; Potency, µM (series often up to 57.4 µM), without a hit: at the top dose activity, negative = inhibition, most hits filed as inhibitors; further: nearly all actives have a fitted effect of over 55% in size
#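 Recombinant human tau K18 fragment […] carrying P301L, 15 uM unlabeled plus 0.24 uM Alexa 594-labeled, was fibrillized with 20 uM heparin in 100 mM sodium acetate pH 7 for 6 hr at 37 C; 30 uM ThT fluorescence read after 1 hr.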
# Tau fluor counter – Counterscreen qHTS for Inhibitors of Tau Fibril Formation, Fluorescence Polarization | tau K18 P301L (four-repeat tau fragment) Alexa594 fluorescence, heparin fibrillization | Potency, µM (series often up to 57.7 µM), for inactives: top-dose activity change, negative = decrease | 280,000 compounds, 0.93% hits | AID 1463, 2008; further: nearly all actives have a fitted effect of over 55% in size
#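 Human K18 P301L tau (15 uM unlabeled plus 0.24 uM Alexa 594-labeled, final) in 100 mM sodium acetate pH 7 was mixed with compound and 20 uM heparin and incubated 6 hr at 37 C.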
# TRb SRC2 PPI – qHTS for Inhibitors of the Interaction of Thyroid Hormone Receptor and Steroid Receptor Coregulator 2; Thyroid hormone receptor beta (Homo sapiens), P10828; TRbeta-SRC2 peptide binding, fluorescence polarization; receptor liganded with 1 µM T3; Potency, µM (highest dose often 106 µM), for inactives: at the top dose activity change, negative = inhibition, hits mostly inhibitors; 280,000 compounds, 0.065% hits; AID 1469, 2008;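 further: plate controls were bound peptide for no effect and peptide without receptor for full effect; nearly all actives have a fitted effect of over 50% in size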
# Target sequence (P10828 whole entry, looked up): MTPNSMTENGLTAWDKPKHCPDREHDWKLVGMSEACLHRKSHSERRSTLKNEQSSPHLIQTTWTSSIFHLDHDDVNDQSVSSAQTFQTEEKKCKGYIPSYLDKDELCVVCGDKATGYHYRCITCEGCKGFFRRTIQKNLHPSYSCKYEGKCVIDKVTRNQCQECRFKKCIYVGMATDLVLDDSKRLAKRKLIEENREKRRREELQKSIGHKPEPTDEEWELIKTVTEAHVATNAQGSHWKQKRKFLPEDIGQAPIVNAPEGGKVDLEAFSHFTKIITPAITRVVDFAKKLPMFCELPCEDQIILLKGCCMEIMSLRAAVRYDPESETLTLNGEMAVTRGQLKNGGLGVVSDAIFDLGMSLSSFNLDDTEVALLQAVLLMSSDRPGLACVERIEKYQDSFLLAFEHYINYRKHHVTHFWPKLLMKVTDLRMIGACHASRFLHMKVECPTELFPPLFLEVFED
#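 Binding of a 20-amino-acid Texas Red SRC2 peptide (20 nM) to TRb ligand-binding domain (0.6 uM) with agonist T3 at 1 uM was followed by fluorescence polarization after a 5 hr room-temperature incubation.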
# GoLoco inh red – qHTS Assay for Inhibitors of RGS12 GoLoco Motif Activity (Red Fluorophore) | AID 880, 2007 | Gai1:RGS12 GoLoco peptide FP, rhodamine, 10 min | Guanine nucleotide-binding protein G(i) subunit alpha-1 (Homo sapiens), P63096 | 230,000 compounds, 0.44% hits | Potency, µM (highest dose often 61.6 µM), inactives show at the top dose activity, negative = inhibition, hits mostly inhibitors; active means well fitted inhibition curve with a large enough effect, not every such curve was filed as active; inactive means no such curve, though single readings can be large or run the other way; further: nearly all actives have a fitted effect of over 30% in size
# TexasRed fluor – Total Fluorescence Counterscreen for Inhibitors of the Interaction of Thyroid Hormone Receptor and Steroid Receptor Coregulator 2; TRb/SRC2 Texas Red total fluorescence interference; Potency, µM (doses to about 106 µM), for the others: at the highest dose fluorescence change, negative = quenching; 280,000 compounds, 0.29% hits; AID 1479, 2009; active means well fitted curve in either direction with a large enough effect; inconclusive means small, poorly fitted or top-dose-only effect
#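 Human TRb ligand-binding domain at 0.6 uM with 20 nM Texas Red SRC2 peptide in Tris buffer containing 1 uM T3 and 5% DMSO, incubated with compound 5 h at ambient temperature. Total fluorescence (555/632 nm) calculated as parallel + 2 × perpendicular.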
# * hit, by the source's call; u = inconclusive; x = no result given; [ ] = remark or other dose. Unless noted, the call rests on the fitted dose curve; in most records, active means well fitted curve in the direction sought with a large enough effect; inconclusive means small, poorly fitted or top-dose-only effect, or another doubt; inactive means no such curve, though single readings can be large; an effect the other way counts as inactive or inconclusive. Unless noted, on the % scale 0 is the no-effect control and ±100 the full control effect; potency means the concentration at half of the fitted maximal effect.
SMILES,Tau fibril FP,Tau ThT inhib,Tau fluor counter,TRb SRC2 PPI,GoLoco inh red,TexasRed fluor
CCOC(=O)c1ccccc1NC(=O)N1CCOc2ccc(Cl)cc21,-2%,6%,3.2µM*[quencher],-7%,x,4.5µM*[quencher]
Cc1cc(C)c2cc3c(N)c(C(=O)N4CCOCC4)sc3nc2c1,0%,22µM*,u,4%,3%,-3%
Cc1ccc(N/C=C/C(=O)c2ccco2)c(O)c1,2%,3.5µM*,-23%,1%,-5%,-1%
CN(Cc1ccco1)c1nc(-c2ccccc2C(F)(F)F)nc2ccccc12,x,x,x,x,16%,x
O=C(Nc1ccc([N+](=O)[O-])cc1)Nc1ccc(N2CCOCC2)c2nonc12,-4%,0.89µM*,u,u,11%,-4%
CC(C)C[C@H](NC(=O)[C@H](CC(C)C)NC(=O)[C@@H](Cc1c[nH]c2ccccc12)NC(=O)[C@H](Cc1ccccc1)NC(=O)[C@@H](Cc1c[nH]c2ccccc12)NC(=O)[C@H](CCC(N)=O)NC(=O)[C@H](CCC(N)=O)NC(=O)[C@@H]1CCCN1C(=O)[C@H](CCCCN)NC(=O)[C@@H]1CCCN1C(=O)[C@@H](CCCNC(=N)N)NC(=O)[C@@H]1CCCN1C(=O)CNC(=O)[C@H](CC(C)C)NC(=O)[C@H](CC(C)C)NC(=O)[C@H](Cc1ccc(O)cc1)NC(=O)CNC(=O)[C@H](C)NC(=O)[C@H](CO)NC(=O)[C@H](CC(N)=O)NC(=O)[C@H](CC(C)C)NC(=O)[C@@H](NC(=O)[C@H](Cc1c[nH]c2ccccc12)NC(=O)CN)[C@@H](C)O)C(N)=O,x,x,x,10%,x,1%
C=C1CCN(C(Cc2ccccc2)C(=O)O)S(=O)(=O)c2ccccc21 (stereo unspecified),x,x,x,6%,x,-1%
Cc1cccc(NC(=O)NCc2ccc3c(c2)cc(C)n3C)c1,6%,0%,-14%,-15%,-5%,23%
Nc1c(N2CCCC2)cc(Cl)c2nonc12,u,2.8µM*,-24%,u,x,-2%
COc1ccccc1C1C2=C(N=c3s/c(=C/c4cccc(OCC(=O)O)c4)c(=O)n31)c1ccccc1CC2 (stereo unspecified),u,16µM*,u,7%,2%,-5%
c1ccc(Nc2cccc(Nc3ccccc3)n2)cc1,3%,14µM*,13µM*[quencher],4%,16%,2%
CC(=O)N(C1CC(C)C(C#N)(C#N)C1(C#N)C#N)N(C)C (stereo unspecified),-1%,-13%,19%,-4%,-28%,-2%
O=C(Nc1ccc2c(c1)N(Cc1ccccc1)C(=O)c1ccccc1S2)NC1CC1,22µM*,6%,u,-4%,2%,-1%
CC(C)(C)C(=O)C(Cl)C(=O)Nc1ccccc1 (stereo unspecified),u,7.1µM*,-12%,-2%,-3%,-5%
CCOC(=O)c1ccc(NC(=O)c2c(NCc3cccs3)sc3c2CCCCC3)cc1,u,22µM*,-26%,-14%,x,u
Clc1ccc2c(NCCNc3ccnc4cc(Cl)ccc34)ccnc2c1,x,x,x,x,7%[14.2 µM],x
COc1ccc(O)c(/C=N/N=C2/C(=O)Nc3ccccc32)c1,2%,u,-12%,-5%,7%,-3%
O=[N+]([O-])c1cc(Cl)cc(/C=N/n2cnnc2)c1O,4%,u,6%,-2%,5%,2%

# Screening data as filed in PubChem.
